According to PubChem BioAssay (Tox21):
Records with an inconclusive call do not appear. Active and inactive are the calls of the source. Unless noted, calls come from the whole dose curve.

Tests used:
[1] = Nuclear factor erythroid 2-related factor 2/antioxidant responsive element (Nrf2/ARE) small molecule agonists: qHTS cell viability counter screen in human keratinocytes (AID 1919968; active = well fitted curve in the direction sought with a large enough effect in the repeat runs; an effect the other way counts as inactive or inconclusive; note: nearly all actives have a fitted effect of over 55% in size; note: potency is the fitted concentration of half-maximal effect)
Procedure, shortened: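 HaCaT ARE reporter line, 1,500 cells/well; 5 h settle, 37 C/5% CO2; cpd in DMSO pinned; 23 h exposure; CellTiter-Fluor, 1 h; fluorescence.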

[2] = Nuclear factor erythroid 2-related factor 2/antioxidant responsive element (Nrf2/ARE) small molecule agonists: luciferase reporter gene qHTS assay in human keratinocytes (AID 1919969); note: nearly all actives have a fitted effect of over 35% in size; note: potency is the fitted concentration of half-maximal effect
[3] = biological target: Gonadotropin-releasing hormone receptor (Homo sapiens) (UniProt P30968); assay: Human gonadotropin-releasing hormone receptor (GnRHR) small molecule agonists, calcium flux assay in GnRHR-HEK293 cells (AID 1920063); note: nearly all actives have a fitted effect of over 35% in size
Chain of Gonadotropin-releasing hormone receptor (Homo sapiens) (P30968 whole entry, looked up): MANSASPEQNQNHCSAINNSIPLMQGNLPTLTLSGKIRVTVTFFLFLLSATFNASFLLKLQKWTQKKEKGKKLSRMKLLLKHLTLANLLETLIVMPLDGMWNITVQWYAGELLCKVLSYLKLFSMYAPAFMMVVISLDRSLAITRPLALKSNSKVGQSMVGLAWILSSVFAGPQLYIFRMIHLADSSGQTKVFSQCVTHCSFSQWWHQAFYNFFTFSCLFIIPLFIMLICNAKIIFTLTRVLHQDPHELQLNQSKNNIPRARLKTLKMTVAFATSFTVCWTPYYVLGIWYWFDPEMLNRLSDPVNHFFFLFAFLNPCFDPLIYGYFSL
Procedure, shortened: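 GnRHR-HEK293, 1500 cells/well, 18 h 37 C/5% CO2; Ca dye 1 h 37 C; cpd pinned (DMSO), agonist mode; kinetic FL 480/540, 3 min, 1 s reads; 15 conc, n=3.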

[4] = biological target: KiSS-1 receptor (Homo sapiens) (UniProt Q969F8); assay: Human kisspeptin (KISS1R) small molecule agonists, calcium flux assay in KISS1R-HEK293 cells (AID 1920064; active = well fitted curve in the direction sought with a large enough effect in the repeat runs; an effect the other way counts as inactive or inconclusive)
Chain of KiSS-1 receptor (Homo sapiens) (Q969F8 whole entry, looked up): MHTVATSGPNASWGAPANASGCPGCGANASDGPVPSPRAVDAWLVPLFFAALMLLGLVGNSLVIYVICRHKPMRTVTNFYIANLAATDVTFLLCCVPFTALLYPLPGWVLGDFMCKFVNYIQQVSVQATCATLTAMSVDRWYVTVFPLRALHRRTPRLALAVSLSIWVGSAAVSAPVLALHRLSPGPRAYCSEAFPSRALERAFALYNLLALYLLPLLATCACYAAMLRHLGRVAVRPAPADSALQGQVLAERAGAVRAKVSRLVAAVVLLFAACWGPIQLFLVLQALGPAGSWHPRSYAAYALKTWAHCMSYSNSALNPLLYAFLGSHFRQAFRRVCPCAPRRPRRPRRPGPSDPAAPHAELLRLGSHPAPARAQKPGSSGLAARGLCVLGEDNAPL
Procedure, shortened: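 Stable human KISS1R HEK293 line; 18 h plating, 37 C/5% CO2; calcium dye 1 h 37 C; compound pin transfer; kinetic fluorescence Ex/Em 480/540, 3 min.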

[5] = G protein-coupled receptor (GPCR) small molecule agonists, calcium flux assay: HEK293 wild type cell line counter screen (AID 1920065)
Procedure, shortened: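 Kinetic fluorescence at Ex/Em 480/540, recorded every second over 3 min, served as the read-out after compound addition. Each compound was tested at 15 concentrations in triplicate on cells pre-loaded with calcium dye for 1 h.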

[6] = p53 small molecule agonists, cell-based qHTS assay with human liver microsomes: qHTS cell viability counter screen (AID 1963579); note: nearly all actives have a fitted effect of over 45% in size; note: potency is the fitted concentration of half-maximal effect
Procedure, shortened: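 Cells carrying the p53 response-element beta-lactamase reporter are treated for 16 h at 37 C with test compounds in the presence of human liver microsomes and NADPH (both 0.5 mg/mL final); ATP-based CellTiter-Glo luminescence then reports viability.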

[7] = p53 small molecule agonists, cell-based qHTS assay with rat liver microsomes: qHTS cell viability counter screen (AID 1963580); note: nearly all actives have a fitted effect of over 45% in size
Procedure, shortened: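 Intracellular ATP, by CellTiter-Glo luminescence, defines viability. HCT-116 p53RE-bla cells, 4,000 per well, were compound-treated in the presence of rat liver microsomes and NADPH for 16 h at 37 C.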

[8] = p53 small molecule agonists, cell-based qHTS assay: qHTS cell viability counter screen (AID 1963581); note: nearly all actives have a fitted effect of over 45% in size; note: potency is the fitted concentration of half-maximal effect
Procedure, shortened: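 HCT-116 p53RE-bla cells, 4,000/well, plated 5 h before compound pin transfer; 16 h at 37 C; bla substrate 2 h RT; then CellTiter-Glo, 30 min RT, luminescence.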

[9] = p53 small molecule agonists, cell-based qHTS assay (AID 1963582; active = well fitted activation curve with a large enough effect in the signal ratio in the repeat runs, not every such curve was filed as active; the % refers to the signal ratio; note: potency is the fitted concentration of half-maximal effect)
Procedure, shortened: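 Reporter line: p53RE-bla. Pre-incubation 5 h, 37 C, 5% CO2; compound (DMSO, pin tool) 16 h, 37 C; B/G FRET substrate 2 h RT; fluorescence intensity read.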

[10] = biological target: 5-hydroxytryptamine receptor 2A (Homo sapiens) (UniProt P28223); assay: 5-hydroxytryptamine receptor 2A (HTR2A) small molecule agonists, cell-based qHTS assay (AID 1963587); note: nearly all actives have a fitted effect of over 30% in size; note: potency is the fitted concentration of half-maximal effect
Chain of 5-hydroxytryptamine receptor 2A (Homo sapiens) (P28223 whole entry, looked up): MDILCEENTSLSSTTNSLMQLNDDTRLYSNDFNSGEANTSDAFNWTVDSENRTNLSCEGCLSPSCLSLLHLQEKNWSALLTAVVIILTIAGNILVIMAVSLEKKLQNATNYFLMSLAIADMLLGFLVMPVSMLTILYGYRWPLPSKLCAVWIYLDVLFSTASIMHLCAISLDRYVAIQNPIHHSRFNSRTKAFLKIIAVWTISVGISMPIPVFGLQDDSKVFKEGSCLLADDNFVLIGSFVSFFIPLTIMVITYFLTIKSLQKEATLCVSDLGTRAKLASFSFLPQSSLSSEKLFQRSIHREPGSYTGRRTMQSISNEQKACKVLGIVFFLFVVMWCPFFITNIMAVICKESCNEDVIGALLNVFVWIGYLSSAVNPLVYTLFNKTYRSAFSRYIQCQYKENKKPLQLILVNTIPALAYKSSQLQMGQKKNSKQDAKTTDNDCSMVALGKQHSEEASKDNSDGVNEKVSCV
Procedure, shortened: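 Kinetic calcium-flux fluorescence (2 min, 1 sec intervals) after compound addition in agonist mode. HTR2A-CHO cells were cultured 18 h, then dye-loaded 1 h at 37 C.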

[11] = biological target: Muscarinic acetylcholine receptor M1 (Homo sapiens) (UniProt P11229); assay: Cholinergic receptor muscarinic 1 (CHRM1) small molecule antagonists, cell-based qHTS assay (AID 1963588); note: nearly all actives have a fitted effect of over 40% in size
Chain of Muscarinic acetylcholine receptor M1 (Homo sapiens) (P11229 whole entry, looked up): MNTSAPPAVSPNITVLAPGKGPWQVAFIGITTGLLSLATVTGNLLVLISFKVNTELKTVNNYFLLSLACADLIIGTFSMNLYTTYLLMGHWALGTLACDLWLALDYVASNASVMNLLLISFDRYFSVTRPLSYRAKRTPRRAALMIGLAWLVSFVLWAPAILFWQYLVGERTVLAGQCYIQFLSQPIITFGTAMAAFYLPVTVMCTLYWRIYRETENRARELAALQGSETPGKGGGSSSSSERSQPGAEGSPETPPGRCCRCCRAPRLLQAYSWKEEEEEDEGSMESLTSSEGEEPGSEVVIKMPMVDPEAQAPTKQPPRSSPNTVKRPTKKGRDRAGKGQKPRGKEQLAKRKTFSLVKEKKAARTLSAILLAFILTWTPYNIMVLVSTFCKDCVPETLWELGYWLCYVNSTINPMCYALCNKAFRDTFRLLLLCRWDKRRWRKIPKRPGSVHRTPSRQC
Procedure, shortened: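 CHRM1-CHO calcium-flux assay, antagonist mode. Cells were seeded 18 h, dye-loaded 1 h at 37 C and given compound for 5 min at RT, then acetylcholine was added at 50nM. FDSS fluorescence was read 3 min; 15 concentrations, three runs.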

[12] = biological target: Muscarinic acetylcholine receptor M1 (Homo sapiens) (UniProt P11229); assay: Cholinergic receptor muscarinic 1 (CHRM1) small molecule agonists, cell-based qHTS assay (AID 1963589); note: nearly all actives have a fitted effect of over 35% in size
Procedure, shortened: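 Human M1 in stable CHO line; 18 h plating, 1 h dye load 37 C; cpd added (agonist mode); Ca2+ fluorescence kinetic read, 1 s intervals; 15 conc, 3 runs.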

[13] = cAMP Responsive Elements (CRE) small molecule agonists, cell-based qHTS assay (AID 1963590)
Procedure, shortened: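 HEK 293T CRE-bla, 2,000 cells/well, 18 h preincubation 37 C/5% CO2; cpds (DMSO) pinned, 3 h; LiveBLAzer B/G FRET substrate, 2 h RT.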

[14] = biological target: Beta-2 adrenergic receptor (Homo sapiens) (UniProt P07550); assay: Adrenergic beta2 receptor (ADRB2) small molecule antagonists, cell-based qHTS assay (AID 1963592); note: series mostly up to about 92 µM; nearly all actives have a fitted effect of over 50% in size
Chain of Beta-2 adrenergic receptor (Homo sapiens) (P07550 whole entry, looked up): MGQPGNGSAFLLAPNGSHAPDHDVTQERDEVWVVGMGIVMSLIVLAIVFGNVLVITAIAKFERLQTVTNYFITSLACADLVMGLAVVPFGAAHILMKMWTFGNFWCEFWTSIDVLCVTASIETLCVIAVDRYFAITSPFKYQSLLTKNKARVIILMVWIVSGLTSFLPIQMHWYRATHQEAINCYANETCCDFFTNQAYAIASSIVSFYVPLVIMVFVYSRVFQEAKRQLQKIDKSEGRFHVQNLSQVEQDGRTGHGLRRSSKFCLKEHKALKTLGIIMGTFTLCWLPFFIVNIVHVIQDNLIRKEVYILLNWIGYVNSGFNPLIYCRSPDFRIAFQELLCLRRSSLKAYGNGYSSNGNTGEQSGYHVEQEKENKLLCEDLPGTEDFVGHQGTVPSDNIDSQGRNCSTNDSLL
Procedure, shortened: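 Cells (CHO, stable ADRB2 overexpression) incubated 18-20hr at 37C; compounds added from DMSO; agonist mix (1nM isoproterenol, 100uM IBMX, 25uM Ro-20-1724) added; 0.5hr RT; d2-cAMP and anti-cAMP-cryptate added; 1hr RT; 665/615 nm read.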

[15] = biological target: D(2) dopamine receptor (Homo sapiens) (UniProt P14416); assay: Dopamine D2 receptor (DRD2) small molecule agonists, cell-based qHTS assay (AID 1963594); note: nearly all actives have a fitted effect of over 35% in size
Chain of D(2) dopamine receptor (Homo sapiens) (P14416 whole entry, looked up): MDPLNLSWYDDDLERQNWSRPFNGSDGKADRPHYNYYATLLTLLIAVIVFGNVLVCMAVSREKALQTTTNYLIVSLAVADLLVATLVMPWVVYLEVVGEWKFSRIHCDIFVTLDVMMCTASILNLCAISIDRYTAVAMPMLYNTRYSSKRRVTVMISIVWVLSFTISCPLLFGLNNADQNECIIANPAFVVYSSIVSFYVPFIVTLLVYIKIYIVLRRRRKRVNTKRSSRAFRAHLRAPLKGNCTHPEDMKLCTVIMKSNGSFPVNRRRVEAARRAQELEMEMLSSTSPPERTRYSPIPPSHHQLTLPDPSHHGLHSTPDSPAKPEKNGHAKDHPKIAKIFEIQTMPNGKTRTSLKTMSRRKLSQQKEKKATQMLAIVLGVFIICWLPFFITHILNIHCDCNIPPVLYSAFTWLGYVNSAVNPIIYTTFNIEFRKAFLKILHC
Procedure, shortened: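 cAMP accumulation in DRD2-HEK293 cells measured by HTRF after 1 h detection; compounds added 10 min before NKH477 (200nM […]) forskolin-analogue stimulation, 30 min at room temperature, with Ro20-1724 present at 0.1 mM final.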

[16] = biological target: D(2) dopamine receptor (Homo sapiens) (UniProt P14416); assay: Dopamine D2 receptor (DRD2) small molecule antagonists, cell-based qHTS assay (AID 1963595; active = well fitted inhibition curve with a large enough effect in the signal ratio in the repeat runs, with a control signal flat; the % refers to the signal ratio; note: potency is the fitted concentration of half-maximal effect)
Procedure, shortened: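 In this cell-based antagonist screen, compounds act for 10 min at room temperature before a 30 min challenge with 12 nM quinpirole and 200 nM NKH477. cAMP is quantified by HTRF competition in DRD2-HEK293 cells containing 0.1 mM Ro20-1724.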

[17] = biological target: Beta-2 adrenergic receptor (Homo sapiens) (UniProt P07550); assay: Adrenergic beta2 receptor (ADRB2) small molecule agonists, cell-based qHTS assay (AID 1963593);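 note: CHO cells stably overexpressing human ADRB2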
Procedure, shortened: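 CHO cells stably over-expressing ADRB2 were plated overnight at 37C, then dosed with compounds plus a stimulation mix containing 100uM IBMX and 25uM Ro-20-1724 for 0.5hr at room temperature. cAMP was measured by HTRF competition, 1hr.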

[18] = cAMP Responsive Elements (CRE) small molecule antagonists, cell-based qHTS assay (AID 1963591; active = well fitted inhibition curve with a large enough effect in the signal ratio in the repeat runs, not every such curve was filed as active; the % refers to the signal ratio; note: potency is the fitted concentration of half-maximal effect)
Procedure, shortened: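 Beta-lactamase reporter read by FRET substrate (LiveBLAzer B/G) after 2 h at room temperature. CRE-bla HEK293T cells had received compound plus 0.25 uM (final) NKH477 for 3 h at 37 °C.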

[19] = biological target: 5-hydroxytryptamine receptor 2A (Homo sapiens) (UniProt P28223); assay: 5-hydroxytryptamine receptor 2A (HTR2A) small molecule antagonists, cell-based qHTS assay (AID 1963586); note: nearly all actives have a fitted effect of over 45% in size
Procedure, shortened: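 Antagonist-mode intracellular calcium assay: DOI (4 nM) added after 5 min compound pre-incubation at room temperature to dye-loaded HTR2A-CHO cells. Fluorescence followed for 3 min, sampled every second.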

[20] = p53 small molecule agonists, cell-based qHTS assay with rat liver microsomes (AID 1963578)
Procedure, shortened: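 Read-out is beta-lactamase reporter fluorescence (LiveBLAzer, 2 h, room temperature, dark) in p53RE-bla cells treated 16 h at 37 C with compound, rat liver microsomes and NADPH, both 0.5 mg/mL final.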

Measured: Potency

Nc1ccc(-c2ccc(F)cc2)cc1
not listed: [17] | [18] | [19] | [20]
inactive: all other assays above

Nc1nc(N)c2nc(CNc3ccc(C(=O)N[C@@H](CCC(=O)O)C(=O)O)cc3)cnc2n1
inactive: [1] | [2] | [3] | [4] | [5] | [6] | [7] | [13] | [14] | [17] | [15]

CCc1c(C)[nH]c2c1C(=O)C(CN1CCOCC1)CC2 (stereo unspecified)
active: [16] 750 nM
not listed: [8] | [14] | [17] | [19] | [20]
inactive: all other assays above

CC1=CCCC(C)(C)C12CCC(C)O2 (stereo unspecified)
not listed: [16] | [17] | [19] | [20]
inactive: all other assays above

CC(C)C[C@H](NC(=O)[C@H](Cc1ccccc1)NC(=O)c1cnccn1)B(O)O
active: [1] 596 nM | [2] 42.2 nM | [6] 890 nM | [8] 707 nM | [9] 14.1 nM | [18] 944 nM
not listed: [7] | [17] | [20]
inactive: all other assays above

COC(=O)c1ccc(C(=O)O)cc1
not listed: [8] | [17] | [19] | [20]
inactive: all other assays above

O=C(Cl)c1cc(Cl)cc(Cl)c1
not listed: [7] | [18] | [20]
inactive: all other assays above

CCOCN(C(=O)CS(=O)(=O)O)c1c(C)cccc1CC
not listed: [7] | [10] | [11] | [12] | [19] | [20]
inactive: all other assays above

O=C(O)CCCl
not listed: [10] | [14] | [18] | [20]
inactive: all other assays above

Nc1ccc(N)c2ccccc12
active: [1] 27300 nM | [2] 7690 nM | [10] 7750 nM
inactive: [3] | [4] | [5] | [9] | [11] | [12] | [13] | [18] | [16]

O=C1c2ccccc2-c2ccccc21
not listed: [13] | [17] | [20]
inactive: all other assays above

CC(CN=Cc1ccccc1O)N=Cc1ccccc1O (stereo unspecified)
not listed: [9] | [10] | [20]
inactive: all other assays above

CCCc1ccccc1O
not listed: [8] | [17] | [19] | [20]
inactive: all other assays above

C[Si](C)(C)C
not listed: [7] | [11] | [14] | [15] | [17] | [19] | [20]
inactive: all other assays above

CNC(=S)NN
active: [1] 12200 nM | [2] 6110 nM
not listed: [6] | [7] | [9] | [16] | [18]
inactive: all other assays above

CC1=Nc2ccccc2C1(C)C
active: [2] 43300 nM
not listed: [8] | [9] | [11] | [13] | [17] | [19] | [20]
inactive: all other assays above
